Drawing on ChEMBL document CHEMBL3988442, “University of Dundee, Small-Polar-MMV Screening Library” (2021), this text covers Percent Effect for ten molecules.

Holding throughout (parameters): scale not given: direction of the effect not stated beside the values
In experiment [1] the target is Protein translocase subunit SecA (Escherichia coli (strain K12)) (UniProt P10408). The experiment is described as follows: Assay to Identify E. coli SecA ATPase Inhibitors. In kind it is functional. The settings on record: 30 µM.
Protein translocase subunit SecA (Escherichia coli (strain K12)), sequence (P10408 whole entry): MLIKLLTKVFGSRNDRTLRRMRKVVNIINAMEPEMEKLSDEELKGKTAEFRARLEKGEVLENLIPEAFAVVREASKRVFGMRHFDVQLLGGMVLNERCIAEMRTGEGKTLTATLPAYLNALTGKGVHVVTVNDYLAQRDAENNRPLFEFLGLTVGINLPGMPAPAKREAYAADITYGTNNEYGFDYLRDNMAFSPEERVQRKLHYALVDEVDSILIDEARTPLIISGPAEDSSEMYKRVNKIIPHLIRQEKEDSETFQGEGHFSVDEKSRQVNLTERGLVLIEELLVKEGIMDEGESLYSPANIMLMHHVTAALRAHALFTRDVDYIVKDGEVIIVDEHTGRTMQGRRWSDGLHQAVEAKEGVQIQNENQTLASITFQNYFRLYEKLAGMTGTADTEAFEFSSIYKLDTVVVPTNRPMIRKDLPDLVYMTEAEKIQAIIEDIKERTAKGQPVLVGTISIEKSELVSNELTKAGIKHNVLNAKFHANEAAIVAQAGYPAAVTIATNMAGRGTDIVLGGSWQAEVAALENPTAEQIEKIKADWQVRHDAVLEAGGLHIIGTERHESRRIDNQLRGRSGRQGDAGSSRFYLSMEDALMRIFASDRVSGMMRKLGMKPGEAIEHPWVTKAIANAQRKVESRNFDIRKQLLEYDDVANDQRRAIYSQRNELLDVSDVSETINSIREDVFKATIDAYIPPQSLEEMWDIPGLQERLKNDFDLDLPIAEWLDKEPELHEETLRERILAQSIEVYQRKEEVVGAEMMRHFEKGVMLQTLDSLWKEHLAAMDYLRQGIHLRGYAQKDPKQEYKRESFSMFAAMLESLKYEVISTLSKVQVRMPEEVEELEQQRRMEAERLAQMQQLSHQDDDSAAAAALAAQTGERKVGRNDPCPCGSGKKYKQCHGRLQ
For experiment [2], the target named is T1, Ubiquitin-activating enzyme e1, putative (Leishmania donovani (strain BPK282A1)) (UniProt E9BSI1).
T1 sequence (whole entry): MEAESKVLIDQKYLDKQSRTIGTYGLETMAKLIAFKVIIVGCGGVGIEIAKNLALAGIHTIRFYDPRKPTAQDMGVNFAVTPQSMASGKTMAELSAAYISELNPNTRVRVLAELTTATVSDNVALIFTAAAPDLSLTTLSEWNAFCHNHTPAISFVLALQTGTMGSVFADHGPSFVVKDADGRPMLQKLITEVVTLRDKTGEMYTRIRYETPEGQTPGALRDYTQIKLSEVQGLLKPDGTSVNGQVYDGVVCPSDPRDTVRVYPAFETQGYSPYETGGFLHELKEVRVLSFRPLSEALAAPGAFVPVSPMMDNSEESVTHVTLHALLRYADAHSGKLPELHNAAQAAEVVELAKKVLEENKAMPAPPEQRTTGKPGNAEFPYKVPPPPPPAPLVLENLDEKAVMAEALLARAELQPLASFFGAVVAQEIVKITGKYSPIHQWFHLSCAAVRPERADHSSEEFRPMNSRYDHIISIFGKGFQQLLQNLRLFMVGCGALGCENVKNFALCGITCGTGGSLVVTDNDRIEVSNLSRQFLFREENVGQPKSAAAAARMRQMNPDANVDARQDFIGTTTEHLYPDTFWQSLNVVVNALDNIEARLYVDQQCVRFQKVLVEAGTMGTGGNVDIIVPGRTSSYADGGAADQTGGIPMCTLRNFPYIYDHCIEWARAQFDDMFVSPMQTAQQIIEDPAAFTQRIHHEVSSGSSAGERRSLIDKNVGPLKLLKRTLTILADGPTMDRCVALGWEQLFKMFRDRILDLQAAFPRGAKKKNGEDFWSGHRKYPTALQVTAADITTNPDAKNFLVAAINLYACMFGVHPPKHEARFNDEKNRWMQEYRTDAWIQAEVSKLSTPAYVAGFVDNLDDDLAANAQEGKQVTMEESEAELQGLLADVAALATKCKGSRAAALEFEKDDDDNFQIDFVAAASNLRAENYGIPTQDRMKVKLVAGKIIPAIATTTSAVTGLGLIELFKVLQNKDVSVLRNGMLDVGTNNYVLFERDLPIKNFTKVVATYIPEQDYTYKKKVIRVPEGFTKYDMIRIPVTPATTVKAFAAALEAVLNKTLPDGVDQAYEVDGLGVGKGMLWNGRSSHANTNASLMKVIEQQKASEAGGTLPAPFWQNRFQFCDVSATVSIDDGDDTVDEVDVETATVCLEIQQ
The experiment is described as follows: Leishmania donovani Ubiquitin Activating Enzyme (LdE1). The class given is functional. The following applies: 30 µM.

Experiment [3] addresses AMP-activated protein kinase, AMPK (Homo sapiens) (UniProt P54646+O43741+P54619+Q9UGJ0+Q9Y478+Q13131+Q9UGI9). The experiment is described as follows: AMP-dependent Kinase enzyme assay. An in vitro enzyme assay that detects ADP turnover that is directly proportional to AMPK activity. This uses naive AMPK that is activated during the assay with MK-8722. In kind it is functional. The settings on record: 30 µM.

The target in experiment [4] is Sialic acid-binding Ig-like lectin 9 (Homo sapiens) (UniProt Q9Y336). The experiment is described as follows: Hs-Siglec9 ALPHAscreen SOP 20170721. The settings on record: 10 µM. For orientation: Alpha assays give light when donor and acceptor beads are brought close together.
Sialic acid-binding Ig-like lectin 9 (Homo sapiens), sequence (Q9Y336 whole entry): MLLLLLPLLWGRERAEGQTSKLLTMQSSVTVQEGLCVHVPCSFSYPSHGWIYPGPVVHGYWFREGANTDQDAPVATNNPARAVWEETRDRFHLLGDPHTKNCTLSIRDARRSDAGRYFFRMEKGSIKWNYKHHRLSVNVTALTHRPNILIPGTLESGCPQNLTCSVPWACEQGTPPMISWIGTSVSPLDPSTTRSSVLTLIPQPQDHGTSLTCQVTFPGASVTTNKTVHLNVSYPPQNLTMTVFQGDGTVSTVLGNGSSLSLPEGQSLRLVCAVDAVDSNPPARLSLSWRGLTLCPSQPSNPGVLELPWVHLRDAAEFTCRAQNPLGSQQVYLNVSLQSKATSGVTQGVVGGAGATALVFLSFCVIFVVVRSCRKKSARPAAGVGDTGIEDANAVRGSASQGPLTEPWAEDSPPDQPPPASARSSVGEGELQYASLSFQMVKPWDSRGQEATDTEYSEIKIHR
A further experiment concerns Trypanosoma cruzi. The experiment is described as follows: Trypanosoma cruzi phosphomannomutase and mannose-1-phosphate guanylyltransferase assay. In kind it is functional. The settings on record: 10 µM.
Experiment [5] has as its target T2, Arginase-2, mitochondrial (Homo sapiens) (UniProt P78540).
T2 sequence (whole entry): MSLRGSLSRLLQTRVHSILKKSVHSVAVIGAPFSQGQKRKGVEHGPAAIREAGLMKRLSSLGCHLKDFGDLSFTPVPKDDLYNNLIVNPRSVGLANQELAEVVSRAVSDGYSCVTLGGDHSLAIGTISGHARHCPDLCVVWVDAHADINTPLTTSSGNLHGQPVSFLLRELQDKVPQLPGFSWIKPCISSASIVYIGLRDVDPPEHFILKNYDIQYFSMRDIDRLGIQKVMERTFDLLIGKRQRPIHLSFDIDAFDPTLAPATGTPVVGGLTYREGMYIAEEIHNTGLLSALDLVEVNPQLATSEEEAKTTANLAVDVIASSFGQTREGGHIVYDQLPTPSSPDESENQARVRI
The experiment is described as follows: in vitro enzyme assay to detect the production of urea directly proportional to the activity of Arginase II. Note: in the data most compounds retested in dose-response had high values. In kind it is functional. The following applies: 33.3 µM.

Experiment [6] concerns the target T3, Proteasome subunit beta (Trypanosoma cruzi) (UniProt O96673).
T3 sequence (whole entry): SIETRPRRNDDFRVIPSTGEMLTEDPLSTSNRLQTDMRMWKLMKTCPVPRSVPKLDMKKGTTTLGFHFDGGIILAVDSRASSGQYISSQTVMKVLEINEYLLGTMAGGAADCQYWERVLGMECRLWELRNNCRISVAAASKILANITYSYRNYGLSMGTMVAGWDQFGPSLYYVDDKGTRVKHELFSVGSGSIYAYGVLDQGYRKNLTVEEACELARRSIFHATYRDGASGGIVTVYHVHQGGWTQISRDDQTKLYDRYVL
Kind of experiment: Trypanosoma cruzi proteasome chymotrypsin-like activity (TcProtChymo) assay. Note: in the data most compounds retested in dose-response had high values. In kind it is functional. The following applies: 9.37 µM.

The species entered for a further experiment is Homo sapiens. Kind of experiment: To identify inhibition of the IFN signalling (Jak-Stat) pathway via expression of an eGFP reporter gene under the control of an IFN-stimulated response element (ISRE) containing MxA promoter. The class given is functional. The settings on record: 30 µM.
The target in experiment [7] is T4, Tyrosyl-tRNA synthetase, putative (Trypanosoma cruzi (strain CL Brener)) (UniProt Q4DSP6).
T4 sequence (whole entry): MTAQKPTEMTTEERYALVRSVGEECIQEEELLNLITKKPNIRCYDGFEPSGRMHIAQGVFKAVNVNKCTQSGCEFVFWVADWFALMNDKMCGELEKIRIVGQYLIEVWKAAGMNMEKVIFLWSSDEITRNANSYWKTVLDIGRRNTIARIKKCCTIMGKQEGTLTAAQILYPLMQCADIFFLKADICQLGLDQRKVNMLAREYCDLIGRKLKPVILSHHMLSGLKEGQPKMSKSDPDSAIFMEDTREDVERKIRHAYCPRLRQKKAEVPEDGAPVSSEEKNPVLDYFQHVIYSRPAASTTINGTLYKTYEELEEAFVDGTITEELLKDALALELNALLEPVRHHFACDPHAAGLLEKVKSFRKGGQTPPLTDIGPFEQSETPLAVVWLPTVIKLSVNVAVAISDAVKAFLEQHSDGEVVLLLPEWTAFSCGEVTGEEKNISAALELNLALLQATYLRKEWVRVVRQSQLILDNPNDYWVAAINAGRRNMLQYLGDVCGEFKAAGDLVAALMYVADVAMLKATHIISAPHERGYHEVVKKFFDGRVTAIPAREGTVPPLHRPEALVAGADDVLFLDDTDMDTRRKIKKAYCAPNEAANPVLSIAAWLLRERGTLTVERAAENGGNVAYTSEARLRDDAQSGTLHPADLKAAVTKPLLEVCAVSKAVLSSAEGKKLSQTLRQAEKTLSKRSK
The experiment is described as follows: Trypanosoma cruzi tyrosyl tRNA synthetase (TcYRS) _High Tyrosine SOP. Note: in the data most compounds retested in dose-response had high values. The following applies: 30 µM. The class given is functional.

Experiment [8] concerns the target T4, Tyrosyl-tRNA synthetase, putative (Trypanosoma cruzi (strain CL Brener)). The experiment is described as follows: Trypanosoma cruzi tyrosyl tRNA synthetase (TcYRS) SOP. In kind it is functional. The following applies: 30 µM.
Experiment [9] concerns the target Chromo domain-containing protein 1 (Saccharomyces cerevisiae (strain ATCC 204508 / S288c) (Baker's yeast)) (UniProt P32657). Kind of experiment: ScCHD-1 Enzyme Inhibition Assay. Note: in the data most compounds retested in dose-response had high values. In kind it is functional. The settings on record: 30 µM.

Structures are written as SMILES. For some assays here: Results with a measured potency or affinity are listed apart.

Chromo domain-containing protein 1 (Saccharomyces cerevisiae (strain ATCC 204508 / S288c) (Baker's yeast)), sequence (P32657 whole entry, the tested form may be a part): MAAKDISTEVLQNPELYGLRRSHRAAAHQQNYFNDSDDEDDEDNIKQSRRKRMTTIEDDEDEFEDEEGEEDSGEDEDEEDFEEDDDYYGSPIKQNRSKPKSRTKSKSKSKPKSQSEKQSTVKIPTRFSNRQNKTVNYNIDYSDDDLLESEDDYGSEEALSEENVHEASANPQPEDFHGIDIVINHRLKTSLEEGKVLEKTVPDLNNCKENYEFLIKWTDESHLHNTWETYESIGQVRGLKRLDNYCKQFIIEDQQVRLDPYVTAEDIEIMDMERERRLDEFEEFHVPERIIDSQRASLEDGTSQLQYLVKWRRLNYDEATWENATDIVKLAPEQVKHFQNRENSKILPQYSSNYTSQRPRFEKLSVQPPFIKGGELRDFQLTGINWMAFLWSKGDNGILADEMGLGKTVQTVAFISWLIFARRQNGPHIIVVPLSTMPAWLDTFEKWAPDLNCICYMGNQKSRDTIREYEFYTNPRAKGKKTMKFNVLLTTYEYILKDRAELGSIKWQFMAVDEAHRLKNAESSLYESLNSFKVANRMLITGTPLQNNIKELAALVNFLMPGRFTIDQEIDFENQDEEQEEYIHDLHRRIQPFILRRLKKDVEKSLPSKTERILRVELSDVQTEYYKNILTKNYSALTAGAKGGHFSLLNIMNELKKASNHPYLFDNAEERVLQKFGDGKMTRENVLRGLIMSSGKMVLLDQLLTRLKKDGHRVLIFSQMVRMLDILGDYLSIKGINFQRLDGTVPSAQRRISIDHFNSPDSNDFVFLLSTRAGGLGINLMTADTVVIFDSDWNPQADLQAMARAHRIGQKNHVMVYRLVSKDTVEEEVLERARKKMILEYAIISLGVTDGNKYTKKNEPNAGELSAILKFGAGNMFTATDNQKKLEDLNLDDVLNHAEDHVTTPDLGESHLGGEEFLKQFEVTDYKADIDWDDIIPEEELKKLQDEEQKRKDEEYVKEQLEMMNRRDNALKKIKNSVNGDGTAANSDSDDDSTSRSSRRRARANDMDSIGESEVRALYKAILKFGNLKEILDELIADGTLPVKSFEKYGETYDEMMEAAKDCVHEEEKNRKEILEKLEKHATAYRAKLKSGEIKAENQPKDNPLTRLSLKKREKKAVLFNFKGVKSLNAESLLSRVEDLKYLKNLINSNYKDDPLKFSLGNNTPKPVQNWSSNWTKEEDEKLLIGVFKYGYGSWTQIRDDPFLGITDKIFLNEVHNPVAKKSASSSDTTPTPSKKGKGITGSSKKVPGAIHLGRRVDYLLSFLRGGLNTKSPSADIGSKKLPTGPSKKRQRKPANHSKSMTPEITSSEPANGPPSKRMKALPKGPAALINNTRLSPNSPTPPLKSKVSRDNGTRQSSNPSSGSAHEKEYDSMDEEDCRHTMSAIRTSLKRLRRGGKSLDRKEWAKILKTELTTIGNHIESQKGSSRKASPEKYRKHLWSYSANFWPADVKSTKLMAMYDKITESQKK

As to `c1coc(-c2noc(CN3CCC(c4ccn[nH]4)CC3)n2)c1`, the Percent Effect in experiment [1] was -1.24%; in [2], 5.41%; in [3], -3.37%; in experiment [4], 31.9%; in the experiment with Trypanosoma cruzi it was 5.02%; in experiment [5] it was 0%. Moreover, the Percent Effect in experiment [6] is 16.4%; in the experiment filed under Homo sapiens it was 3.15%; in [7], -1.59%; in experiment [8], 7.32%; in experiment [9], -4.25%.
As for `CN(C)c1cc(C(=O)NCCc2n[nH]c(=O)[nH]2)ccn1`, the Percent Effect is -2.65% in experiment [1]; 2.63% in experiment [2]; 5.52% in experiment [3]; 7.32% in experiment [4]; -0.487% in the experiment on Trypanosoma cruzi; 4.73% in experiment [5]. Besides, the Percent Effect in experiment [6] is 7.38%; in the experiment listed under Homo sapiens, 5.92%; in [7], 3.19%; in experiment [8], 5.2%; in experiment [9] it was -2.56%.
As to `O=C(c1cccc2c1OCO2)N1CCCC1Cn1cccn1` (stereo not given), the Percent Effect in [1] was -4.17%; in experiment [2] it was -2.6%; in experiment [3], 1.97%; in [4] it was 4.11%; in the experiment on Trypanosoma cruzi it was -1.47%; in experiment [5], -1.9%. For the same molecule, the Percent Effect in experiment [6] was 6.55%; in the experiment listed under Homo sapiens it was 14.8%; in experiment [7], 3.81%; in experiment [8] it was 9.41%; in [9], -8.43%.
Take `Cc1nc(C)n(CC2CCCCN2CC(=O)Nc2nncs2)n1` (stereo not given): the Percent Effect is -8.22% in experiment [1]; 2.67% in experiment [2]; -1.04% in experiment [3]; 1.02% in experiment [4]; -2.04% in the experiment on Trypanosoma cruzi; 2.6% in experiment [5]. Also, the Percent Effect was 2.79% in [6]; -3.85% in the experiment listed under Homo sapiens; 2.73% in experiment [7]; 11.1% in experiment [8]; -5.05% in experiment [9].
On to `Cc1nc2ccccc2c(=O)n1CCC(=O)N1CCNC(=O)C1`, for which the Percent Effect in experiment [1] is -4.53%; in [2], 10.5%; in experiment [3], 6.29%; in experiment [4], 11.3%; with Trypanosoma cruzi, 0.94%; in [5], 0%. The Percent Effect was 3.51% in [6]; 2.72% in the experiment filed under Homo sapiens; 4.41% in [7]; 9.76% in [8]; -6.93% in [9].
As to `O=C(c1cccnc1-n1cncn1)N1CCc2ccccc2C1`, the Percent Effect in experiment [1] is -1.58%; in experiment [2], 16.2%; in experiment [3], -4%; in experiment [4], 13.4%; in the experiment with Trypanosoma cruzi, 4.25%; in experiment [5], 1.91%. Further, the Percent Effect in [6] was 8.1%; in the experiment filed under Homo sapiens, 4.11%; in experiment [7], 5.82%; in [8], 9.76%; in experiment [9] it was -2.56%.
For `Cc1nc(CN2CCCC2c2c(C)nn(C)c2Cl)no1` (stereo not given), the Percent Effect in experiment [1] is -2.73%; in experiment [2] it was 5.26%; in [3], -8.02%; in [4] it was -3%; in the experiment on Trypanosoma cruzi it was -2.33%; in [5], -3.24%. Further, the Percent Effect in [6] is -9.22%; in the experiment listed under Homo sapiens it was -11.3%; in experiment [7] it was 3.45%; in [8] it was -1.24%; in experiment [9], 6.8%.
As for `CCc1ncnc2c1CCN(C(=O)Cc1ccccn1)CC2`, the Percent Effect is -1.33% in [1]; 4% in experiment [2]; -1.05% in [3]; 1.52% in [4]; -0.786% in the experiment with Trypanosoma cruzi; -9.33% in [5]. For the same molecule, the Percent Effect in experiment [6] is 11.8%; in the experiment filed under Homo sapiens it was 12.9%; in experiment [7], 1.06%; in experiment [8] it was -5.13%; in experiment [9], -2.69%.
As to `CCn1cnnc1CNC(=O)N1CCN(Cc2ccccc2)CC1`, the Percent Effect in experiment [1] was -4.19%; in experiment [2], 26%; in [3], -4.86%; in experiment [4] it was -6.22%; in the experiment with Trypanosoma cruzi, 6.95%; in experiment [5] it was -2.32%. Moreover, the Percent Effect in experiment [6] was 12.1%; in the experiment listed under Homo sapiens, 0.217%; in [7], 8.57%; in experiment [8], 30.6%; in [9] it was -22.4%.
Consider `Cn1cnc2c(N3CCCC3)nc(C3CCNCC3)cc21`, for which the Percent Effect in experiment [1] is -0.224%; in [2] it was 13.3%; in experiment [3] it was -2.65%; in experiment [4], 0.534%; in the experiment on Trypanosoma cruzi it was 0.965%; in [5] it was -48.6%. In addition, the Percent Effect in experiment [6] was 9.23%; in the experiment filed under Homo sapiens, 1.97%; in experiment [7] it was 3.12%; in [8], 20%; in experiment [9], -8.26%.
